# The supplement of paper PMC10037445
# In all, about 2,900 compounds were measured (“IRF Lucia reporter activity, fold change vs agonist alone”: median about 0.9, highest 2% from about 2.8 on). The list comes from a sample in which the highest values are over-represented; it also holds similar structures and randomly drawn compounds.
# Assays:
# RAW-Dual [1] = assay: IRF Lucia reporter activity, fold change vs agonist alone; cytotoxicity flag (confluency mask): not cytotoxic; higher = enhanced IRF activity
# How it was run: (§1)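 RAW-Dual macrophages (50,000 cells/well in DMEM, 384-well plates) received 50 nL of library stock by pin tool, then a PRR agonist 1 h later, and were kept at 37 °C, 5% CO2. After 20 hours, supernatant was read for IRF by QuantiLuc luminescence and for NF-κB by QuantiBlue absorbance at 620 nm. Reporter activity is fold change over agonist-alone wells. Cytotoxic wells had IncuCyte confluency below 70% of agonist controls in both mask sets.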
# RAW-Dual [2] = assay: IRF Lucia reporter activity, fold change vs agonist alone; higher = enhanced IRF activity; details: agonist: MPLA (TLR4) […]
# How it was run: as §1
# RAW-Dual [3] = assay: IRF Lucia reporter activity, fold change vs agonist alone; cytotoxicity flag (confluency mask): cytotoxic (confluency <70% of control); higher = enhanced IRF activity
# How it was run: as §1
# [4] = agonist: 3'3'-cGAMP (STING) 10 ug/mL
# [5] = library stock concentration (final ~1000-fold dilution): 10 mM, cytotoxicity flag (confluency mask): not cytotoxic
smiles,measurement,setting,value
O=C(CCc1ccc(O)cc1)c1c(O)cccc1OC1OC(CO)C(O)C(O)C1O (stereo unspecified) (library stock concentration (final ~1000-fold dilution): 10 mM),IRF Lucia reporter activity,RAW-Dual [1]; [4],0.943
same,IRF Lucia reporter activity,RAW-Dual [1]; agonist: LPS (TLR4) 0.1 ug/mL,0.918
O=C(CCc1ccc(O)cc1)c1c(O)cccc1OC1OC(CO)C(O)C(O)C1O (stereo unspecified),IRF Lucia reporter activity,RAW-Dual [2]; [5],1.01
CC(c1ccc2nccn2c1)n1nnc2ncc(-c3cnn(C)c3)nc21 (stereo unspecified) (library stock concentration (final ~1000-fold dilution): 10 mM),IRF Lucia reporter activity,RAW-Dual [1]; [4],0.953
same,IRF Lucia reporter activity,RAW-Dual [1]; agonist: LPS (TLR4) 0.1 ug/mL,1.15
CN(C)CCSSCCNC(=O)C1CCN(C(=O)CSc2ccc(Cl)cc2)CC1.O=C(O)C(F)(F)F (library stock concentration (final ~1000-fold dilution): 10 mM),IRF Lucia reporter activity,RAW-Dual [1]; [4],0.396
same,IRF Lucia reporter activity,RAW-Dual [1]; agonist: LPS (TLR4) 0.1 ug/mL,0.778
CN(C)CCSSCCNC(=O)C1CCN(C(=O)CSc2ccc(Cl)cc2)CC1.O=C(O)C(F)(F)F,IRF Lucia reporter activity,RAW-Dual [2]; [5],0.751
O=C1OC(COc2ccccc2[N+](=O)[O-])CC1Cc1ccccc1 (stereo unspecified) (library stock concentration (final ~1000-fold dilution): 10 mM),IRF Lucia reporter activity,RAW-Dual [1]; [4],1.23
same,IRF Lucia reporter activity,RAW-Dual [1]; agonist: LPS (TLR4) 0.1 ug/mL,1.23
O=c1cccccc1O,IRF Lucia reporter activity,RAW-Dual [2]; [5],1.24
O=c1cccccc1O (library stock concentration (final ~1000-fold dilution): 10 mM),IRF Lucia reporter activity,RAW-Dual [1]; [4],0.664
same,IRF Lucia reporter activity,RAW-Dual [1]; agonist: LPS (TLR4) 0.1 ug/mL,0.952
NC(=O)c1cc(F)cc2c1C(=O)N(C1CCN(C3CCC(F)(F)CC3)CC1)C2 (library stock concentration (final ~1000-fold dilution): 10 mM),IRF Lucia reporter activity,RAW-Dual [1]; [4],0.94
same,IRF Lucia reporter activity,RAW-Dual [1]; agonist: LPS (TLR4) 0.1 ug/mL,0.923
O=C(Nc1nc2cccc(-c3ccc(CN4CCS(=O)(=O)CC4)cc3)n2n1)C1CC1 (library stock concentration (final ~1000-fold dilution): 10 mM),IRF Lucia reporter activity,RAW-Dual [1]; [4],1.1
same,IRF Lucia reporter activity,RAW-Dual [1]; agonist: LPS (TLR4) 0.1 ug/mL,3.4
CC1(C)CN(C(=O)c2ccc(-c3cccc4nc(NC(=O)C5CC5)nn34)cc2)C1,IRF Lucia reporter activity,RAW-Dual [2]; [5],0.713
CC1(C)CN(C(=O)c2ccc(-c3cccc4nc(NC(=O)C5CC5)nn34)cc2)C1 (library stock concentration (final ~1000-fold dilution): 10 mM),IRF Lucia reporter activity,RAW-Dual [1]; [4],0.308
same,IRF Lucia reporter activity,RAW-Dual [1]; agonist: LPS (TLR4) 0.1 ug/mL,0.577
CNCCC=C1c2ccccc2CCc2ccccc21.Cl,IRF Lucia reporter activity,"RAW-Dual [2]; library stock concentration (final ~1000-fold dilution): 10 mM, cytotoxicity flag (confluency mask): cytotoxic (confluency <70% of control)",1.38
CNCCC=C1c2ccccc2CCc2ccccc21.Cl (library stock concentration (final ~1000-fold dilution): 10 mM),IRF Lucia reporter activity,RAW-Dual [3]; [4],0.464
same,IRF Lucia reporter activity,RAW-Dual [3]; agonist: LPS (TLR4) 0.1 ug/mL,1.52
CN(C)c1ccc(O)c2c1CC1CC3C(N(C)C)C(O)=C(C(N)=O)C(=O)C3(O)C(O)=C1C2=O.Cl (stereo unspecified),IRF Lucia reporter activity,"RAW-Dual [2]; library stock concentration (final ~1000-fold dilution): 2 mM water, cytotoxicity flag (confluency mask): not cytotoxic",1.28
CN(C)c1ccc(O)c2c1CC1CC3C(N(C)C)C(O)=C(C(N)=O)C(=O)C3(O)C(O)=C1C2=O.Cl (stereo unspecified) (library stock concentration (final ~1000-fold dilution): 2 mM water),IRF Lucia reporter activity,RAW-Dual [1]; [4],1.09
same,IRF Lucia reporter activity,RAW-Dual [1]; agonist: LPS (TLR4) 0.1 ug/mL,0.851
